High-throughput results deposited in PubChem by several laboratories.
FAK blocker – blocks human focal adhesion kinase activity; inhibition, %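 (tested at 7 µM)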; biochemical FAK kinase activity assay; actives 0.84% (n = 97,000); AID 727; Q05397;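 note: 0% = DMSO and 100% = reference compound high control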
Target sequence (Q05397 whole entry, looked up): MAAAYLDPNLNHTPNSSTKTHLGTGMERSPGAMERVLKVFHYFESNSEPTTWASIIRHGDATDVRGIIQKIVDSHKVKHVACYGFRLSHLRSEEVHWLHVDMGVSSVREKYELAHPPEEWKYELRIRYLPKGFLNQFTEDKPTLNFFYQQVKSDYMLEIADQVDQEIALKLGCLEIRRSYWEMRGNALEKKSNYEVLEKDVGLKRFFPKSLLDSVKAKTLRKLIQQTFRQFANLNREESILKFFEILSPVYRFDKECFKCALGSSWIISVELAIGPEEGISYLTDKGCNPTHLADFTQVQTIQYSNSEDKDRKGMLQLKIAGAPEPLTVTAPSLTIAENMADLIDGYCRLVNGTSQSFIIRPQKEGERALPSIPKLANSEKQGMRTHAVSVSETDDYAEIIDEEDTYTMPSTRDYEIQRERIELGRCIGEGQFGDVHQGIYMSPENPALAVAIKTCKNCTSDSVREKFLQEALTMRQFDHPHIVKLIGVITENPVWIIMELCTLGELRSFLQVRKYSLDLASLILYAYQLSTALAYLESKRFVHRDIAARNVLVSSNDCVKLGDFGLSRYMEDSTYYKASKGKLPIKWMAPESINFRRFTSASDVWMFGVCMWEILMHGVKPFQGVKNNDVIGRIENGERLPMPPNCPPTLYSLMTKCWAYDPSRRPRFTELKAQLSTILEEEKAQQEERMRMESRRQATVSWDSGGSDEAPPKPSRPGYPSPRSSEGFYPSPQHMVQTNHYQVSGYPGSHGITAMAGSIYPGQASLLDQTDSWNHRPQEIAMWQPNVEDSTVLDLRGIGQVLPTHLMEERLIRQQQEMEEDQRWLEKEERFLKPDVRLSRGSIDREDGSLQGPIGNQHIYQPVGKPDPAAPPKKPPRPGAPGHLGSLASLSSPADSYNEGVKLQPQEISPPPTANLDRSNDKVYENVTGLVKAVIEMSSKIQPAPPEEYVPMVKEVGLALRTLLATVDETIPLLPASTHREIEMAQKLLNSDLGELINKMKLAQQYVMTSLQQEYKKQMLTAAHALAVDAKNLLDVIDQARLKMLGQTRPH
EphB4 antag – blocks human EphB4 binding to ephrin-B2; inhibition, % at 7 µM; EphB4 LBD / TNYL-RAW-Alexa532 peptide, fluorescence polarization; actives 0.15% (n = 97,000); AID 720; P54760;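 active = inhibition above the screen-wide mean inhibition plus 3 SD, cut at about 15% in these data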;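 note: 0% = DMSO wells and 100% = excess unlabeled TNYL-RAW peptide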
Plk1 PBD FP – Plk1 (human) PBD binding inhibition. P53350. inhibition, %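 (tested at about 20 µM)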. actives 0.13% (n = 97,000). AID 693. Plk1 PBD phosphopeptide binding, fluorescence polarization; in the data active = inhibition above about 34%, passing the limit was not always enough
Smad3 inh – Smad3 (human) transcription factor binding inhibition; P84022; TR-FRET Smad3/Dy647-FoxH1 peptide binding, europium anti-His; inhibition, % at 25 µM; actives 0.29% (n = 88,000); AID 630;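 active = compounds that reduce the energy-transfer binding signal between the protein and its labelled peptide by more than half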;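 note: 0% = Smad3 plus labelled peptide maximal FRET and 100% = peptide-only background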
PLK1 inh – blocks human PLK1 kinase activity. P53350. recombinant PLK1 kinase, TR-FRET peptide phosphorylation. inhibition, % at 10 µM. actives 0.53% (n = 97,000). AID 619;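 active = inhibition of 50% or more in the single-concentration screen; inactive = inhibition below 50%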;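 note: 0% = DMSO max control and 100% = H-89 dihydrochloride min control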
FAK inh conf – confirmation of human focal adhesion kinase (FAK) inhibitors; shares compounds with FAK blocker; actives 28% (n = 750); FAK kinase biochemical inhibition assay; inhibition, % at 7 µM
Numbers without * were called inactive; . = no result given. Most compounds without a hit are left out; they make up all but 1.5% or so of the library. Cut-off read from the data, not from the text of the source, unless noted: active = inhibition above about 19%; inactive = the rest.

SMILES	FAK blocker	EphB4 antag	Plk1 PBD FP	Smad3 inh	PLK1 inh	FAK inh conf
COc1cccc(OCC(O)CN2CCC(C)CC2)c1 (centres undefined)	-1	-2	14	.	-5	.
CCn1nnc(NC(=O)c2cccc(-c3cc4ccccc4oc3=O)c2)n1	-1	1	8	4	-13	.
O=C(Nc1ccc2c(c1)OCCO2)c1cccc2nc3ccccc3nc12	38*	9	8	.	-6	16
N#Cc1cccc(NC(=O)CSc2ccc3c4c(cccc24)C(=O)c2ccccc2-3)c1	27*	9	-14	.	-21	22*
COc1ccc(-c2nc(CS(=O)CC(=O)NCCCN3CC(C)CC(C)C3)c(C)o2)cc1OC (centres undefined)	2	5	3	-2	-5	.
Cn1c(SCC(=O)Nc2ccc3nc(SCC(=O)N4CCCC4)sc3c2)nnc1-c1ccc(N)cc1	31*	13	21	.	-11	32*
COc1cccc(C(=O)Nc2ncc3c(n2)CC(C)CC3=O)c1 (centres undefined)	0	2	-15	8	-12	.
O=C(NCc1ccccn1)c1cc2cc(Br)ccc2oc1=O	5	5	5	17	-10	.
COc1cc(-c2cc(OC)c3c(C)oc(C)c3c(=O)c2)ccc1O	20*	4	-24	-5	3	13
CCC(=O)Nc1cc2nn(-c3ccccc3)nc2cc1Cl	-2	4	-3	.	-16	.
COc1ccc(C2c3c(oc4ccccc4c3=O)C(=O)N2CC2CCCO2)cc1 (centres undefined)	5	-6	-28	-8	0	.
CN1/C(=N\O)c2cccc3cccc1c23	21*	-3	-14	-8	-9	8
Cc1sc(NC(=O)c2sc3nc4c(C)cccc4cc3c2N)c(C#N)c1C	29*	-2	-8	.	-15	7
CC(C)c1nc(SCC(=O)Nc2nc3c(s2)CCCC3)c2ccccc2n1	20*	0	10	.	-2	8
CSc1nc(NCc2ccccc2)c2c3c(sc2n1)CN(C)CC3	21*	-8	48	.	-7	6
CCCCn1c(NC(=O)c2ccccc2Cl)c(C#N)c2nc3ccccc3nc21	28*	7	-18	80*	-2	-1
O=C(CNS(=O)(=O)c1ccc(F)cc1)N1CCN(c2ccc(F)cc2)CC1	0	-4	26	2	-9	.
Cn1ncc(N)c1C(=O)Nc1cccc(C(F)(F)F)c1	.	.	.	8	.	.
Cc1ccc(C)c(Nc2ncnc3nc[nH]c23)c1	4	0	1	2	41	.
CC(Sc1ccc(Cl)cc1)C(=O)NCC1CCCO1 (centres undefined)	1	-1	25	-6	-2	.
CC(=O)Nc1c(C(=O)c2ccccc2)oc2ccccc12	-1	5	32	5	-2	.
Cn1c(CSCc2ccc(F)cc2)nnc1SCC(=O)Nc1nccs1	2	3	0	0	52*	.
CCOc1ccc(C(=O)Nc2cccc(-c3cc4ccccc4oc3=O)c2)cc1[N+](=O)[O-]	30*	-9	-15	.	-15	13
CC(C)(C)C(=O)c1sc(Nc2ccccc2)nc1N	32*	4	-1	2	-10	19
CCOC(=O)c1ccc(Nc2nc(-c3cccnc3)nc3ccccc23)cc1	22*	-11	-21	.	-6	10
SMILES	FAK blocker	EphB4 antag	Plk1 PBD FP	Smad3 inh	PLK1 inh	FAK inh conf
O=C(NC1CCCCC1)C(Cc1ccccc1)NS(=O)(=O)c1cccs1 (centres undefined)	0	1	-7	-8	-26	.
CCCN1CCCc2cc(CN)ccc21	24*	6	17	53*	-13	18
O=C(COc1ccc2ccccc2c1)Nc1cccc2cccnc12	13	1	9	-3	-8	.
Clc1ccc2[nH]c3c(NCC4CCCO4)ncnc3c2c1 (centres undefined)	22*	7	-11	-17	4	10
CC(C)(C)Nc1nc(NN)nc(NC(C)(C)C)n1	2	-3	6	.	-7	.
Cc1cc(NC(=O)CSc2nc(C(C)C)nc3ccccc23)no1	45*	9	-31	1	0	28*
CCc1ccc2nc3n[nH]c(N)c3cc2c1	40*	2	17	.	29	20*
NC(N)=Nc1ccc(-c2ccc(N=C(N)N)cc2)cc1	.	.	.	5	.	.
CCc1ccc(OCC(=O)NCCOc2ccccc2)cc1	2	2	15	-1	-1	.
O=C(NCC1CCCO1)C1CC(=O)N(C2CCCC2)C1 (centres undefined)	-2	-3	-46	-6	-11	.
O=C(c1ccc(NS(=O)(=O)c2cccs2)cc1)N1CCCCC1	25*	3	-3	-9	-15	12
O=C(Cn1c(S(=O)(=O)Cc2ccccc2)nc2ccccc21)N1CCCCC1	-4	9	2	0	-9	.
O=c1[nH]c(Nc2ccc(F)cc2)cc2ccccc12	36*	0	2	.	-16	7
Cc1nnc(NC(=O)CSc2nc(C(C)C)nc3ccccc23)s1	46*	1	20	.	-1	23*
COC(=O)c1ccc(COc2ccc(/C=C(\C#N)c3nc4ccccc4[nH]3)cc2OC)o1	56*	1	-12	.	-8	23*
CCOC(=O)N1CCC(n2c(SCC(=O)NCCC3=CCCCC3)nc3ccccc3c2=O)CC1	11	15*	-9	-1	-5	.
COc1cccc(C(=O)Nc2c(C(N)=O)oc3ccccc23)c1	21*	-1	-26	-5	-9	8
COCCNC(=O)C(c1ccc(C)o1)N(C(=O)c1snc(C(N)=O)c1N)c1cccc(C)c1 (centres undefined)	20*	0	-35	8	-2	6
CCOC(=O)C(C(=O)N(C)C)c1ncc(C(F)(F)F)cc1Cl (centres undefined)	78*	1	-23	.	-12	-3
CCN1CCN(S(=O)(=O)Cc2ccccc2)CC1	-2	1	16	1	-11	.
COc1ccc([N+](=O)[O-])cc1COc1cc(C)cc2oc(=O)cc(-c3ccccc3)c12	27*	1	-28	.	9	22*
CC(OC(=O)c1cccs1)C(=O)NCc1ccco1 (centres undefined)	1	5	-34	-2	-4	.
Nc1c(N2CCOCC2)cc(Cl)c2nonc12	1	-4	-11	-9	-10	.
NS(=O)(=O)c1ccc(N=Nc2ccc[nH]c2=O)cc1	.	.	.	43	.	.
COc1cccc(C2C=C(c3ccc(Br)s3)Nc3ncnn32)c1OC (centres undefined)	.	.	.	-7	.	.
SMILES	FAK blocker	EphB4 antag	Plk1 PBD FP	Smad3 inh	PLK1 inh	FAK inh conf
O=c1oc2ccccc2cc1-c1nc2ccccc2o1	2	3	-15	.	-17	.
Cc1nc(NCc2ccco2)c2oc3ccccc3c2n1	24*	-2	5	.	-5	8
O=C(COc1ccc(/C=N/NC(=O)c2cc3ccccc3o2)cc1Br)Nc1ccccc1	26*	-2	-25	.	-10	36*
N#Cc1nc(-c2ccccc2)oc1NCc1ccco1	21*	11	-6	-1	3	11
Nc1nc(-n2cnnc2)nn1-c1ccccc1	.	.	.	1	.	.
Cc1ccc2cc3cc(C(=O)NCc4ccco4)oc3nc2c1	21*	-5	2	7	-8	5
